Source: the supplement of paper PMC10849652
Of roughly 7,900 targets only a part is listed; those with a hit were picked by preference. About 0.6% of all pairs of compound and target were hits.

Key:
Experiment in all cases: log2 fold change, soluble protein after heating vs DMSO (PISA); higher = thermal stabilisation; K562 cells, 10 uM, 30 min; active = over 0.2 and 3.5 SD of the protein, either way, in both replicates (recomputed)
[1] = compound: CS(=O)(=O)c1ccc(-c2cnc(N)c(C(=O)Nc3ccccc3)n2)cc1
Method in brief: (§1)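 Thermal stability values are relative to control samples and come from duplicates. They are expressed as log2 fold changes. For measurement, K562 cells (2×10^6 cells/mL) received 10 μM compound for 30 min, and aliquots were heated for 3 min over 48°C-58°C, pooled, and extracted at 4°C in PBS with 0.5% NP-40. Soluble protein, the supernatant after 21,000xg for 90 min, was quantified by TMTpro 16plex LC-MS/MS with equalised channel sums.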

crizotinib = compound: C[C@@H](Oc1cc(-c2cnn(C3CCNCC3)c2)cnc1N)c1c(Cl)ccc(F)c1Cl [crizotinib]
Method in brief: as §1

[2] = compound: C[C@@H]1COCCN1C2=NC(=NC(=C2)C3(CC3)S(=O)(=O)C)C4=C5C=CNC5=CC=C4
Method in brief: as §1

[3] = compound: C[C@H](C1=CC=C(C=C1)C(=O)NC2=C3C=CNC3=NC=C2)N
Method in brief: as §1

duvelisib = compound: C[C@H](Nc1ncnc2nc[nH]c12)c1cc2cccc(Cl)c2c(=O)n1-c1ccccc1 [duvelisib]
Method in brief: as §1

gandotinib = compound: Cc1cc(Nc2cc(CN3CCOCC3)c3nc(C)c(Cc4ccc(Cl)cc4F)n3n2)n[nH]1 [gandotinib]
Method in brief: as §1

tozasertib = compound: Cc1cc(Nc2cc(N3CCN(C)CC3)nc(Sc3ccc(NC(=O)C4CC4)cc3)n2)n[nH]1 [tozasertib]
Method in brief: as §1

[4] = compound: Cc1cc(SCc2sc(-c3ccc(C(F)(F)F)cc3)nc2C)ccc1OCC(=O)O
Method in brief: as §1

doramapimod = compound: Cc1ccc(-n2nc(C(C)(C)C)cc2NC(=O)Nc2ccc(OCCN3CCOCC3)c3ccccc23)cc1 [doramapimod]
Method in brief: as §1

ispinesib = compound: Cc1ccc(C(=O)N(CCCN)[C@@H](c2nc3cc(Cl)ccc3c(=O)n2Cc2ccccc2)C(C)C)cc1 [ispinesib]
Method in brief: as §1

bafetinib = compound: Cc1ccc(NC(=O)c2ccc(CN3CC[C@H](N(C)C)C3)c(C(F)(F)F)c2)cc1Nc1nccc(-c2cncnc2)n1 [bafetinib]
Method in brief: as §1

[5] = compound: Cc1cccc(CC(=O)N2CCc3c2ccc(-c2cn(C)c4ncnc(N)c24)c3F)n1
Method in brief: as §1

nilotinib = compound: Cc1cn(-c2cc(NC(=O)c3ccc(C)c(Nc4nccc(-c5cccnc5)n4)c3)cc(C(F)(F)F)c2)cn1 [nilotinib]
Method in brief: as §1

[6] = compound: Cc1nc(Nc2n[nH]c3c2CN(C(=O)N[C@H](CN(C)C)c2ccccc2)C3(C)C)c2sccc2n1
Method in brief: as §1

dasatinib = compound: Cc1nc(Nc2ncc(C(=O)Nc3c(C)cccc3Cl)s2)cc(N2CCN(CCO)CC2)n1 [dasatinib]
Method in brief: as §1

[7] = compound: Cc1ncc(-c2ccnc(Nc3ccc(S(C)(=O)=O)cc3)n2)n1C(C)C
Method in brief: as §1

[8] = compound: Cn1cc(-c2ccc3c(c2)CCN3C(=O)Cc2cccc(C(F)(F)F)c2)c2c(N)ncnc21
Method in brief: as §1

[9] = compound: Cn1cc(-c2ccc3nnc(C(F)(F)c4ccc5ncccc5c4)n3n2)cn1
Method in brief: as §1

tipifarnib = compound: Cn1cncc1[C@@](N)(c1ccc(Cl)cc1)c1ccc2c(c1)c(-c1cccc(Cl)c1)cc(=O)n2C [tipifarnib]
Method in brief: as §1

mubritinib = compound: FC(F)(F)c1ccc(/C=C/c2nc(COc3ccc(CCCCn4ccnn4)cc3)co2)cc1 [mubritinib]
Method in brief: as §1

Measured: log2 fold change

EDEM2 (UniProt Q9BV94)
UniProt Q9BV94, sequence (Q9BV94 whole entry, looked up): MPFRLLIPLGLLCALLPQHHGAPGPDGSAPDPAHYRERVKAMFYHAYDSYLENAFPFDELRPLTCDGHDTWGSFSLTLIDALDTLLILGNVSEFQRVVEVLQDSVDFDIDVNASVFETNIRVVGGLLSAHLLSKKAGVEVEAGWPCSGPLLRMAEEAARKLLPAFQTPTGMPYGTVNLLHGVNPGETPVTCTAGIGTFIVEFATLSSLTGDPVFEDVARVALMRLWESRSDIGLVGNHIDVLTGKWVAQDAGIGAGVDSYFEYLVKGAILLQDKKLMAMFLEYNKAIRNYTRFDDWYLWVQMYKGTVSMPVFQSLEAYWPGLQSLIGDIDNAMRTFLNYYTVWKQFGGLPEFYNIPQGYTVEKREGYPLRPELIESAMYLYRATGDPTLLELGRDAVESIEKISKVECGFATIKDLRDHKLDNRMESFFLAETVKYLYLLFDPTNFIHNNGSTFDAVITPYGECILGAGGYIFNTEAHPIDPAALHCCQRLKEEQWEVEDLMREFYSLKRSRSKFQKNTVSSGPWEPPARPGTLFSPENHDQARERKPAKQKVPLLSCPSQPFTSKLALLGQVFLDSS
inactive: [1] 0.036 | crizotinib 0.024 | [2] -0.119 | [3] 0.163 | duvelisib -0.074 | gandotinib -0.081 | tozasertib -0.015 | [4] 0.111 | doramapimod 0.065 | ispinesib -0.04 | bafetinib 0.094 | [5] 0 | nilotinib -0.096 | [6] 0.003 | dasatinib 0.114 | [7] -0.011 | [8] -0.046 | [9] 0 | tipifarnib 0.15 | mubritinib -0.117

DOHH (UniProt Q9BU89)
UniProt Q9BU89, sequence (Q9BU89 whole entry, looked up): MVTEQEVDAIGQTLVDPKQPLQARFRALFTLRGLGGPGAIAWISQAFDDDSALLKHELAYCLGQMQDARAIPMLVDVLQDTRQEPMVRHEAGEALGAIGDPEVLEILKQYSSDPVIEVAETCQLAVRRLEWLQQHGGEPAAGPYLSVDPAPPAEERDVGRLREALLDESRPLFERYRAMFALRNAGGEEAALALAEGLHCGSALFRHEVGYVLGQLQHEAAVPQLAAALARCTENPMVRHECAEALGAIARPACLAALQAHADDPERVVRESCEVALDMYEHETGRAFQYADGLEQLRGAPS
active: bafetinib 0.653
inactive: [1] 0.049 | crizotinib 0.06 | [2] 0.287 | [3] -0.154 | duvelisib 0.055 | gandotinib 0.029 | tozasertib 0.127 | [4] 0.022 | doramapimod 0.005 | ispinesib -0.015 | [5] 0.008 | nilotinib 0.035 | [6] -0.169 | dasatinib 0.013 | [7] -0.054 | [8] -0.089 | [9] 0.022 | tipifarnib 0.014 | mubritinib 0.03

DTWD1 (UniProt Q8N5C7)
UniProt Q8N5C7, sequence (Q8N5C7 whole entry, looked up): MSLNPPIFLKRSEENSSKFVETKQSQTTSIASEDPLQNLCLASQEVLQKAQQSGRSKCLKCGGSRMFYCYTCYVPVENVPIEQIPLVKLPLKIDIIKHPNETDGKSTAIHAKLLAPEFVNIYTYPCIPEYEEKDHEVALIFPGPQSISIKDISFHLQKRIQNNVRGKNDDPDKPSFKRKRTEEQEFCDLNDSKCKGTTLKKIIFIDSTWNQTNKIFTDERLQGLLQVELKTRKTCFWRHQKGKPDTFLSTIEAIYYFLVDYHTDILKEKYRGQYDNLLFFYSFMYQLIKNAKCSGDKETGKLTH
inactive: [1] 0.053 | crizotinib 0.067 | [2] 0.061 | [3] 0.014 | duvelisib 0.015 | gandotinib 0.098 | tozasertib 0.029 | [4] 0.012 | doramapimod 0.009 | ispinesib -0.001 | bafetinib 0.006 | [5] -0.014 | nilotinib 0.057 | [6] 0 | dasatinib 0.001 | [7] 0.082 | [8] 0.051 | [9] -0.027 | tipifarnib -0.02 | mubritinib 0.02

EOGT (UniProt Q5NDL2)
inactive: [1] 0.052 | crizotinib 0 | [2] -0.054 | [3] 0.069 | duvelisib 0.045 | gandotinib -0.003 | tozasertib -0.05 | [4] -0.137 | doramapimod 0.068 | ispinesib -0.006 | bafetinib -0.009 | [5] -0.025 | nilotinib -0.044 | [6] 0.055 | dasatinib -0.052 | [7] -0.005 | [8] -0.082 | [9] -0.038 | tipifarnib 0.029 | mubritinib -0.021

FAM114A2 (UniProt Q9NRY5)
UniProt Q9NRY5, sequence (Q9NRY5 whole entry, looked up): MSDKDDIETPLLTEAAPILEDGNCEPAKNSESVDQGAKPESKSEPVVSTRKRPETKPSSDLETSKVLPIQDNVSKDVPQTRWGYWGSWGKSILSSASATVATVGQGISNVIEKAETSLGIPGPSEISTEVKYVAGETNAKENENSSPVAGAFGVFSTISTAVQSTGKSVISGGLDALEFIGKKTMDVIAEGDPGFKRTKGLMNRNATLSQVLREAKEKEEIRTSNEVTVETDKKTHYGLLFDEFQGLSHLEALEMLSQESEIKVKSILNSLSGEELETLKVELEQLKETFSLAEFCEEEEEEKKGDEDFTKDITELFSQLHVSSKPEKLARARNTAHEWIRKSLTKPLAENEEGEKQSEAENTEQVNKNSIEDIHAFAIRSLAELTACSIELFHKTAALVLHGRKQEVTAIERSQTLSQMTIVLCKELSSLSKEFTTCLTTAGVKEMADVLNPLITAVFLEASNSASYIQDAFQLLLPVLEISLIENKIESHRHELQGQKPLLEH
inactive: [1] -0.005 | crizotinib -0.197 | [2] 0.026 | [3] -0.026 | duvelisib 0.014 | gandotinib -0.06 | tozasertib 0.002 | [4] 0.011 | doramapimod -0.052 | ispinesib -0.096 | bafetinib -0.094 | [5] 0.025 | nilotinib -0.035 | [6] -0.032 | dasatinib -0.083 | [7] 0.004 | [8] 0.001 | [9] 0.019 | tipifarnib -0.002 | mubritinib 0.055

EHBP1L1 (UniProt Q8N3D4)
UniProt Q8N3D4, sequence (Q8N3D4 whole entry, looked up): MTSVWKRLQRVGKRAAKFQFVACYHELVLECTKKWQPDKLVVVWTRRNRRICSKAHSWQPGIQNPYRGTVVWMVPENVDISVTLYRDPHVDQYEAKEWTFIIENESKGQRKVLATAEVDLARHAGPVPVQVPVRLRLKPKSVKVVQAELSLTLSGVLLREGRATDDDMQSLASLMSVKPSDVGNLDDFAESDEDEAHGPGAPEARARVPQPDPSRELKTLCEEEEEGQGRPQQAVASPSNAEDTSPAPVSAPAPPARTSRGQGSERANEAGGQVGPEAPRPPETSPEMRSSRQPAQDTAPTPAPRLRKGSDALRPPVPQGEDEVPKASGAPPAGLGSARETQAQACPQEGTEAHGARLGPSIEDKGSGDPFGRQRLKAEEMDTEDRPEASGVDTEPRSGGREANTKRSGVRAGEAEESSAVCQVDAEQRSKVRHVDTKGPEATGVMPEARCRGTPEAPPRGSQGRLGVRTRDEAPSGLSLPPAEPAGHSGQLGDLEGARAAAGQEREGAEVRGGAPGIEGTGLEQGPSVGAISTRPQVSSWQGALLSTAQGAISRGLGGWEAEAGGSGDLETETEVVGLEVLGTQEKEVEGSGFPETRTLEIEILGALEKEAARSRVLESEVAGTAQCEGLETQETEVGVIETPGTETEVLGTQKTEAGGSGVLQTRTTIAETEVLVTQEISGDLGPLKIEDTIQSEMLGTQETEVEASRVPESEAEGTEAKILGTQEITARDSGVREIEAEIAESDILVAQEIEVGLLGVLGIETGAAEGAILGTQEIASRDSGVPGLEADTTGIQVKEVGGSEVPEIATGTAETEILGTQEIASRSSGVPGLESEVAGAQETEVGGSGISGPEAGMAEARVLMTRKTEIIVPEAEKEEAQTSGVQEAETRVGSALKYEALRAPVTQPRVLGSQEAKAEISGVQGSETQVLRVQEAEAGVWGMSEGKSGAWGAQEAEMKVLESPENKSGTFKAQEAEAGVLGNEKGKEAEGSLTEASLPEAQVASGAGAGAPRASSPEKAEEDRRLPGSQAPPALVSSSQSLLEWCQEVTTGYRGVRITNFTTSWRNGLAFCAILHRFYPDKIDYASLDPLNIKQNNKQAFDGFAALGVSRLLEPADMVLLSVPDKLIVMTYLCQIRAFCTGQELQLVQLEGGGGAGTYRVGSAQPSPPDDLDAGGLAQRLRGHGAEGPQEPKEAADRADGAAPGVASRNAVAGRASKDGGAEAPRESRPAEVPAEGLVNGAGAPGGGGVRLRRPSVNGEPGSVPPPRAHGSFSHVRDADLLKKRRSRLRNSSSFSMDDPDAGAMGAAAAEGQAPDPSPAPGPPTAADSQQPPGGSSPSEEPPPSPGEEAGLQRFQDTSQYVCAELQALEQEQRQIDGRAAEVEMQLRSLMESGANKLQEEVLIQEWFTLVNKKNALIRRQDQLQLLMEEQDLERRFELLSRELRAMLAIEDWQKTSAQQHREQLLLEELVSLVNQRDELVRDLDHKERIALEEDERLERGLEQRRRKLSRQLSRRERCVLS
inactive: [1] 0.034 | crizotinib -0.01 | [2] -0.005 | [3] 0.012 | duvelisib 0.139 | gandotinib -0.206 | tozasertib 0.067 | [4] 0.115 | doramapimod -0.018 | ispinesib -0.047 | bafetinib 0.194 | [5] -0.006 | nilotinib -0.081 | [6] -0.218 | dasatinib -0.123 | [7] 0.256 | [8] 0.005 | [9] 0.006 | tipifarnib -0.039 | mubritinib 0.007

DAG1 (UniProt Q14118)
inactive: [1] 0.037 | crizotinib 0.119 | [2] 0.132 | [3] 0.032 | duvelisib 0.116 | gandotinib -0.006 | tozasertib -0.084 | [4] -0.032 | doramapimod -0.001 | ispinesib -0.001 | bafetinib 0.03 | [5] -0.076 | nilotinib 0.085 | [6] 0.003 | dasatinib 0.025 | [7] -0.008 | [8] -0.001 | [9] 0.073 | tipifarnib 0.035 | mubritinib 0.05

DLD (UniProt P09622)
UniProt P09622, sequence (P09622 whole entry, looked up): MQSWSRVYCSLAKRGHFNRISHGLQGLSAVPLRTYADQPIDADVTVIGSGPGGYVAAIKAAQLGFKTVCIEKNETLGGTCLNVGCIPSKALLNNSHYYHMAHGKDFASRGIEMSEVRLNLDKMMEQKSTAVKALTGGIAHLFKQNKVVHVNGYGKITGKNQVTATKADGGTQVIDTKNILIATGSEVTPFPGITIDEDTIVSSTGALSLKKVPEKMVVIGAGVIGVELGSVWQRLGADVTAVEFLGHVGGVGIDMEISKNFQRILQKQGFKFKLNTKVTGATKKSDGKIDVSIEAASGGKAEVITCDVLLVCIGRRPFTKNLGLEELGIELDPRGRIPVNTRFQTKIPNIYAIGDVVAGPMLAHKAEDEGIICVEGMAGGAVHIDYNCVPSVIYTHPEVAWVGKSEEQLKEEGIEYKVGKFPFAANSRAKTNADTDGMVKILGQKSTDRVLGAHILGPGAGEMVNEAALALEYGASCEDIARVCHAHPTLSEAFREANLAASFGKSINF
inactive: [1] -0.068 | crizotinib -0.023 | [2] 0.019 | [3] -0.042 | duvelisib 0.016 | gandotinib -0.02 | tozasertib -0.009 | [4] 0.014 | doramapimod -0.016 | ispinesib -0.083 | bafetinib -0.028 | [5] -0.042 | nilotinib 0.034 | [6] -0.018 | dasatinib -0.025 | [7] -0.066 | [8] -0.04 | [9] 0.015 | tipifarnib -0.008
active: mubritinib -0.429

FAM50A (UniProt Q14320)
inactive: [1] 0.009 | crizotinib 0.129 | [2] 0.026 | [3] -0.06 | duvelisib -0.03 | gandotinib 0.147 | tozasertib 0.089 | [4] 0.092 | doramapimod -0.061 | ispinesib 0.095 | bafetinib -0.035 | [5] -0.045 | nilotinib -0.016 | [6] -0.096 | dasatinib -0.134 | [7] 0.029 | [8] -0.021 | [9] 0.044 | tipifarnib -0.031 | mubritinib 0.083

FADS3 (UniProt Q9Y5Q0)
UniProt Q9Y5Q0, sequence (Q9Y5Q0 whole entry, looked up): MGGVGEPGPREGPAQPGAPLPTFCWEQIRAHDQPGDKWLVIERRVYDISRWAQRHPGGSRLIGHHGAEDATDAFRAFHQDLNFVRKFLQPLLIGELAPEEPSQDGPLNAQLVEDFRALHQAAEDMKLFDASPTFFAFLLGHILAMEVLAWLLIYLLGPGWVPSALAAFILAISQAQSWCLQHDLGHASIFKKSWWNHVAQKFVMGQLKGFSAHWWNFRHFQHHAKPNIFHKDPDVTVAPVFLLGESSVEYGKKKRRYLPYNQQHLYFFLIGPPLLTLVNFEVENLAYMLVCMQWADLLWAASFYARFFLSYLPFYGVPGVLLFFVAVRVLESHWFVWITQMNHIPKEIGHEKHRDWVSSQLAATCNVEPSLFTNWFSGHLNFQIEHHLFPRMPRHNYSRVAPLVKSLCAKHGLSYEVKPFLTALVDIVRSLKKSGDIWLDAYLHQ
active: ispinesib -0.311
inactive: [1] 0.042 | crizotinib -0.237 | [2] 0.198 | [3] 0.055 | duvelisib 0.079 | gandotinib -0.058 | tozasertib -0.042 | [4] 0.073 | doramapimod -0.013 | bafetinib -0.11 | [5] 0.044 | nilotinib 0.108 | [6] -0.012 | dasatinib -0.109 | [7] -0.013 | [8] 0.034 | [9] -0.037 | tipifarnib -0.033 | mubritinib 0.059

CYP51A1 (UniProt Q16850)
active: tipifarnib 1.27
inactive: [1] 0.028 | crizotinib 0.12 | [2] -0.162 | [3] 0.147 | duvelisib -0.075 | gandotinib -0.111 | tozasertib -0.031 | [4] 0 | doramapimod 0.156 | ispinesib 0.117 | bafetinib 0.02 | [5] -0.019 | nilotinib 0.156 | [6] -0.03 | dasatinib 0.092 | [7] -0.016 | [8] -0.016 | [9] -0.143 | mubritinib 0.047

FAAP100 (UniProt Q0VG06)
UniProt Q0VG06, sequence (Q0VG06 whole entry, looked up): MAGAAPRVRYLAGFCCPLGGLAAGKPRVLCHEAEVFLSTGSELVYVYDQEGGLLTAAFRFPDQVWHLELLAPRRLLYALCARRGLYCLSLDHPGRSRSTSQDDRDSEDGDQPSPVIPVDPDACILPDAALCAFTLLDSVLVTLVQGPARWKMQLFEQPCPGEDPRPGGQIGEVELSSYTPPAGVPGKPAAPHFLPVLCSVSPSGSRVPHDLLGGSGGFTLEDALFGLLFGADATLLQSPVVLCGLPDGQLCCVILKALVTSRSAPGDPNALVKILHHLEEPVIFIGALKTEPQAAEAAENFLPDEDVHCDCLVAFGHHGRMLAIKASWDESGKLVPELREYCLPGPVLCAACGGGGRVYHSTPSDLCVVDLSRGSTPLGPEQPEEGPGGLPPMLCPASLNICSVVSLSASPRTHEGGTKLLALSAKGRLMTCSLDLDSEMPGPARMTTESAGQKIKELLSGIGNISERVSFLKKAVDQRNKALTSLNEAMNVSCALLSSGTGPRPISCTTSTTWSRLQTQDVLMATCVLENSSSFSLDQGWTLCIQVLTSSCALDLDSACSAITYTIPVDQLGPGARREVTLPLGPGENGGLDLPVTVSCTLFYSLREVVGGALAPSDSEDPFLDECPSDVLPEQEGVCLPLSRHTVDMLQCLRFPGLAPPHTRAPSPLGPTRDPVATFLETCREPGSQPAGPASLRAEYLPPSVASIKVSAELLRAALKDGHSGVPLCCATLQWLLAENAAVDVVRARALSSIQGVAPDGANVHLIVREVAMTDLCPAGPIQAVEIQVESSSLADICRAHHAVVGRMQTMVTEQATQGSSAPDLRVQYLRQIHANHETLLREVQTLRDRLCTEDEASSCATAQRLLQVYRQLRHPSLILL
inactive: [1] -0.043 | crizotinib -0.027 | [2] 0.142 | [3] -0.051 | duvelisib 0.041 | gandotinib -0.096 | tozasertib -0.023 | [4] -0.077 | doramapimod 0.033 | ispinesib -0.006 | bafetinib 0.201 | [5] 0.043 | nilotinib -0.032 | [6] -0.005 | dasatinib 0.035 | [7] -0.039 | [8] -0.005 | [9] 0.101 | tipifarnib 0.1 | mubritinib 0

EIF3J (UniProt O75822)
inactive: [1] -0.024 | crizotinib -0.012 | [2] 0.009 | [3] -0.035 | duvelisib 0.048 | gandotinib -0.157 | tozasertib 0.038 | [4] 0.005 | doramapimod -0.022 | ispinesib 0.099 | bafetinib -0.067 | nilotinib 0.001 | [6] -0.019 | dasatinib -0.018 | [7] 0.008 | [8] 0.022 | [9] -0.014 | tipifarnib -0.013 | mubritinib 0.033
active: [5] 0.266

FADS1, A0A0A0MR51
inactive: [1] 0.096 | crizotinib -0.049 | [2] -0.019 | [3] -0.026 | duvelisib 0.016 | tozasertib -0.011 | [4] -0.007 | doramapimod 0 | bafetinib -0.03 | [5] 0.062 | nilotinib 0.004 | [6] -0.005 | dasatinib 0.011 | [7] -0.019 | [9] -0.045 | tipifarnib -0.021 | mubritinib 0.028
active: gandotinib 0.434 | ispinesib -0.252 | [8] 0.253

ELOC (UniProt Q15369)
inactive: [1] 0.038 | crizotinib 0.074 | [3] -0.07 | duvelisib 0.137 | gandotinib -0.001 | tozasertib 0.06 | [4] -0.015 | doramapimod 0.012 | ispinesib 0.134 | bafetinib 0.003 | [5] 0.014 | nilotinib -0.028 | [6] 0.013 | dasatinib 0.032 | [7] -0.003 | [8] 0.116 | [9] 0.049 | tipifarnib -0.027 | mubritinib 0.005
active: [2] 0.279

EMD (UniProt P50402)
active: crizotinib -0.215
inactive: [1] 0.042 | [2] 0.019 | [3] 0.018 | duvelisib -0.033 | gandotinib -0.047 | tozasertib -0.049 | [4] 0.015 | doramapimod 0.018 | ispinesib -0.092 | bafetinib -0.167 | [5] -0.081 | nilotinib 0.074 | [6] -0.071 | dasatinib -0.017 | [7] -0.045 | [8] -0.005 | [9] -0.098 | tipifarnib 0.087 | mubritinib 0.031
